Screening results: PubChem BioAssay, several laboratories
MPTP inh – blocks calcium-induced mitochondrial swelling; isolated mouse mitochondria, Ca2+ swelling absorbance, 30 min; inhibition, % at 10 µM; hit rate 1.4% among 360,000; AID 602449;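 active = inhibition of 50% or more, scaled per plate between neutral and stimulator controls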
Calb FLC – affects C. albicans growth with fluconazole. C. albicans CaCi-2 (fluconazole-resistant clinical isolate) + fluconazole, Alamar Blue growth, 48 h. growth inhibition, % (concentration not given with the values). hit rate 0.57% among 300,000;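 active = growth inhibition above about 58% in most replicates, limit read from the data, passing the limit was not always enough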;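 also: all wells also contain fluconazole at 8 µg/ml as a sub-toxic cotreatment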
Mdm2-MdmX inh – human Mdm2/MdmX binding inhibition; O15151+Q00987; hit rate 3% among 330,000; SaOS-2 split-luciferase Mdm2/MdmX complementation, luminescence; inhibition, % at 8 µM;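 active = inhibition of at least 50% at 8 µM in the primary screen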
Target sequence (O15151 whole entry, looked up): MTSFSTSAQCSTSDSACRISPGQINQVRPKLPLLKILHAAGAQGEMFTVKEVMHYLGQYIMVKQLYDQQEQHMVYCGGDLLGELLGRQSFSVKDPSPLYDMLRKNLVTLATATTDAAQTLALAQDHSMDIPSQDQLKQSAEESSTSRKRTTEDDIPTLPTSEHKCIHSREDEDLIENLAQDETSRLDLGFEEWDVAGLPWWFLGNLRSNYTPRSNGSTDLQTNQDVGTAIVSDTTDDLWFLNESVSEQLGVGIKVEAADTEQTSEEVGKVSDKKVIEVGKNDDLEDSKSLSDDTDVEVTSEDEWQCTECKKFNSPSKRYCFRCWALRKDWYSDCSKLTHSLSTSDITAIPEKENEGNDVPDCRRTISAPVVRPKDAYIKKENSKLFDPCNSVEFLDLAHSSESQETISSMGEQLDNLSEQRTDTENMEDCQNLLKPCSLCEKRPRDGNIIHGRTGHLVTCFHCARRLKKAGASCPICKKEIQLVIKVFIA
Target sequence (Q00987 whole entry, looked up): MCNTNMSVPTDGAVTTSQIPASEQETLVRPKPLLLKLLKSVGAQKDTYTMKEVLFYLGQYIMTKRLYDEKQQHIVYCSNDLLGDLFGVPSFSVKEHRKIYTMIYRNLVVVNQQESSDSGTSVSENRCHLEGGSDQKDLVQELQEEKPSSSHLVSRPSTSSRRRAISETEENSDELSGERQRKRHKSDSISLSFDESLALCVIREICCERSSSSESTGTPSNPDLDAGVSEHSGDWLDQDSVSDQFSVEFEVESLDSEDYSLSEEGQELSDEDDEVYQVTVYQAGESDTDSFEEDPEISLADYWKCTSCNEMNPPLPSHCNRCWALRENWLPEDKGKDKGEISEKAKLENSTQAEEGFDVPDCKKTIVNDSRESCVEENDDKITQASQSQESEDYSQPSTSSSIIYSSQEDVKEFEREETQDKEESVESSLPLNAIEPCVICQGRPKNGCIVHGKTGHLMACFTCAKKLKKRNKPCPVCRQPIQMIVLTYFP
Beta cell apopt – beta cell apoptosis inhibition | INS-1E cytokine-induced death, ATP luminescence, 48 h; percent of positive-control rescue, neutral wells zero | protection from apoptosis, % (no concentration beside the values) | hit rate 0.8% among 300,000 | AID 435005;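 active = Every replicate reaches about 75%, or at least half do and their mean reaches it too, limit read from the data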;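 also: higher means more ATP so stronger rescue from cytokine killing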
CSC inhib – blocks cancer stem cells. cancer stem cell-like cells viability, luminescence. inhibition, % at 7.5 µM. hit rate 1.1% among 300,000. AID 2717; in the data active = inhibition above about 75%; tested in HMLE shEcad cells
Mdm2-MdmX conf – human Mdm2/MdmX binding inhibition, confirmed. shares compounds with Mdm2-MdmX inh. luminescent assay. inhibition, % at 8 µM. hit rate 55% among 10,000. AID 489028; in the data active = inhibition above about 40%
FLuc counter – inhibits full-length luciferase, flagging false Mdm2/MdmX hits | shares compounds with Mdm2-MdmX inh | SaOS-2 full-length luciferase counterscreen, luminescence | inhibition, % at 8 µM | hit rate 77% among 6,200 | AID 504607;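 active = mean inhibition at 8 µM reaching about 37%, which flags the compound as non-specific, limit read from the data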;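 also: p53-null SaOS-2 cells with luciferase driven by a doxycycline-inducible promoter; compound on cells about two nights before reading with doxycycline added after day one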
Each line names hits and unclear results; the compound was inactive in the other large screens (follow-up assays come after a bar, where shown). This is a sample that favours compounds with a hit; in the whole collection about 4.8% have one here.

O=C(NCCc1ccccc1)c1ccc2c(c1)OCCCO2	Mdm2-MdmX inh 97 | Mdm2-MdmX conf 94 | FLuc counter 52
COc1ccc(NC(=O)Cn2c(=O)oc3cc(S(=O)(=O)N4CCCC4)ccc32)cc1	none
COc1ccc(-c2nn(-c3ccccc3)cc2C(=O)N/N=C/c2ccc([N+](=O)[O-])o2)cc1	Mdm2-MdmX inh 58.4 | Mdm2-MdmX conf 52.8 | FLuc counter 52.3
CNC(=S)N1N=C(c2ccc(C)cc2)CC1c1cc(OC)ccc1OC (stereo not drawn)	none (no result: Beta cell apopt)
C=C1C(=O)[C@@]23[C@H](O)C[C@@H]4C(C)(C)CC[C@H](O)[C@@]4(C)[C@@H]2CC[C@@H]1[C@H]3O	Mdm2-MdmX inh 97, Beta cell apopt 99 | Mdm2-MdmX conf 100 | FLuc counter 48
CCOc1ccc(/C=N/NC(=O)COc2ccccc2-c2ccccc2)cc1	Mdm2-MdmX inh 50.9, CSC inhib 77.8 | Mdm2-MdmX conf 44.0 | FLuc counter 51.5
Cc1cccc(Nc2nc(N)nc(CCl)n2)c1C	Mdm2-MdmX inh 100.3 | Mdm2-MdmX conf 100.1 | FLuc counter 60.3
O=C(N/N=C/c1ccc([N+](=O)[O-])o1)c1cn2ccc3ccccc3c2n1	Mdm2-MdmX inh 82.0 | Mdm2-MdmX conf inactive
Cc1csc(SCC(=O)c2cc(C)n(Cc3cccs3)c2C)n1	Mdm2-MdmX inh 66 | Mdm2-MdmX conf 79 | FLuc counter 107
CCOC(=O)[C@@H]1[C@H]2COc3ccccc3[C@H]2N2C(=O)N(c3cccc(Cl)c3)C(=O)[C@@]12C	none
COc1cccc2c1C(CO)N1C(C#N)C3CC(C(=O)O)C(C1C2)N3C (stereo not drawn)	Mdm2-MdmX inh 100.3 (no result: Calb FLC) | Mdm2-MdmX conf 100.2 | FLuc counter 52.3
COc1ccc([C@H]2CC(=O)C=C(c3ccc(F)cc3OCc3ccccc3)C2)cc1	none (no result: Calb FLC)
NS(=O)(=O)c1ccc(N/N=C/c2cn(-c3ccccc3)nc2-c2ccccc2)c([N+](=O)[O-])c1	Mdm2-MdmX inh 84, Beta cell apopt 91, CSC inhib 140 | Mdm2-MdmX conf inactive
Cc1ccc(C(=O)N2CCC(C(=O)c3c(C)cc(C)cc3C)CC2)cc1	none
COc1ccc(OC)c(CN2C(=O)CSCC2(C)C(=O)NCc2ccccc2)c1 (stereo not drawn)	none (no result: Calb FLC, Mdm2-MdmX inh, Beta cell apopt, CSC inhib)
COc1cc2c(cc1OC)C(Cc1ccc(O)c(Oc3ccc(C[C@H]4c5cc(OC)c(OC)cc5CCN4C)cc3)c1)N(C)CC2 (stereo partly drawn)	Mdm2-MdmX inh 72.0 (no result: MPTP inh, Calb FLC) | Mdm2-MdmX conf inactive
COc1ccc(-c2nc(NC(=O)C3CC(=O)N(c4ccc5c(c4)OCCO5)C3)sc2C)cc1 (stereo not drawn)	Mdm2-MdmX inh 66 | Mdm2-MdmX conf 58 | FLuc counter 36
Cc1cc(C)c2nc(NNC(=O)c3ccc(S(=O)(=O)N4CCCCC4)cc3)sc2c1	Mdm2-MdmX inh 72, CSC inhib 102 | Mdm2-MdmX conf 45 | FLuc counter 47
C/C(=N\NC(=O)c1nnn(-c2nonc2N)c1CN1CCCCC1)c1ccccc1O	Mdm2-MdmX inh 51, CSC inhib 81 | Mdm2-MdmX conf 47 | FLuc counter 44
CCCCCC[N+](C)(C)CC/C=C1/c2ccccc2Sc2ccc(Cl)cc21	none
COc1ccc(S(=O)(=O)NCC(=O)N(CC(=O)NCc2ccco2)Cc2ccc(F)cc2)cc1	none
COc1cccc(Cn2c(C(C)n3c(C)nc4ccccc43)nc3ccccc32)c1 (stereo not drawn)	none (no result: Calb FLC, Mdm2-MdmX inh, Beta cell apopt, CSC inhib)
CCCNC(=O)C(=O)Nc1ccc2c(c1)N(S(=O)(=O)c1cccs1)CCC2	Mdm2-MdmX inh 50 (no result: CSC inhib) | Mdm2-MdmX conf 69 | FLuc counter 60
CCc1ccc(N(CC)C(=O)c2ccc3c(Cl)c4c(nc3c2)CCC4)cc1	Mdm2-MdmX inh 56 (no result: CSC inhib) | Mdm2-MdmX conf inactive
COc1cc([N+](=O)[O-])cc(/C=N/NC(=O)C(O)(c2ccccc2)c2ccccc2)c1O	none (no result: Beta cell apopt)
COc1cc(C2CC(=O)N(c3ccc(C)cc3)C(=O)C2)cc(OC)c1OC	Mdm2-MdmX inh 53.7 | Mdm2-MdmX conf 40.9 | FLuc counter 61.0
COC(=O)c1c(-c2ccc3ccccc3c2)csc1NC(=O)Cc1ccc(OC)c(OC)c1	Mdm2-MdmX inh 55 | Mdm2-MdmX conf 54 | FLuc counter 57
Cc1[nH]c2ccccc2c1C(O)CN1CCN(c2cccc(C(F)(F)F)c2)CC1 (stereo not drawn)	Mdm2-MdmX inh 59.1 | Mdm2-MdmX conf inactive
COC(=O)c1cc(C(=O)N2CCN(c3cccc(C)c3C)CC2)cc([N+](=O)[O-])c1	Mdm2-MdmX inh 54.5 | Mdm2-MdmX conf 48.3 | FLuc counter 54.2
Cc1ccc(C)c(NC(=S)NCc2ccc3[nH]c4c(c3c2)CCCC4)c1	Mdm2-MdmX inh 63.6 (no result: CSC inhib) | Mdm2-MdmX conf inactive
CN(C)S(=O)(=O)c1ccc(N2CCCC2)c(C(=O)Nc2nccs2)c1	none (no result: Calb FLC)
Clc1cccc(CNc2ccn3nc(-c4cccc(OCc5ccccc5)c4)cc3n2)c1	none (no result: Calb FLC, Mdm2-MdmX inh, Beta cell apopt, CSC inhib)
COC(=O)c1ccc2c(c1)sc(=NC(=O)CCS(=O)(=O)c1ccccc1)n2C	Mdm2-MdmX inh 51 (no result: Beta cell apopt) | Mdm2-MdmX conf 44 | FLuc counter 77
C=C1C(=O)[C@]23C[C@H]1CCC2[C@]1(C)C(=O)CC[C@@](C)(C(=O)O)C1C[C@@H]3O (stereo partly drawn)	none (no result: Calb FLC, Mdm2-MdmX inh, Beta cell apopt, CSC inhib)
Cc1ccc(NC(=O)CCc2c[nH]c3ccccc23)nc1	Mdm2-MdmX inh 83.4 (no result: Beta cell apopt, CSC inhib) | Mdm2-MdmX conf 73.0 | FLuc counter 51.5
Cc1ccccc1NC(=O)Nc1cccs1	none
O=C(N/N=C/c1ccc(-c2ccc(Cl)c(C(=O)O)c2)o1)c1cc2c(ccc3ccccc32)o1	none
COC(=O)C[C@H]1CC[C@H](NC(=O)c2ccc(F)cc2)[C@@H](CO)O1	none (no result: Calb FLC, Mdm2-MdmX inh, Beta cell apopt, CSC inhib)
COc1ccc(/C=C/CN2CCN(Cc3ccc(F)cc3)C(CCO)C2)cc1 (stereo not drawn)	none
CN(Cc1ccccc1)C(=O)C1(C)CCN1C(=O)Cc1ccc(Cl)cc1Cl (stereo not drawn)	none (no result: Calb FLC, Mdm2-MdmX inh, Beta cell apopt, CSC inhib)
Cc1nn(Cc2c(Cl)cccc2Cl)c(C)c1NC(=O)Cn1nc([N+](=O)[O-])c(Cl)c1C	Mdm2-MdmX inh 70.0 | Mdm2-MdmX conf inactive
Cc1nc(N)c(C#N)c(-c2cccnc2)c1C	Mdm2-MdmX inh 51.1 | Mdm2-MdmX conf inactive
O=C(Nc1ccncc1)Nc1cccc(Cl)c1Cl	Calb FLC inconclusive
Oc1cc(-c2cccnc2)cc2cccnc12	Mdm2-MdmX inh 76 (no result: Calb FLC) | Mdm2-MdmX conf 50 | FLuc counter inactive
CNc1ccc(Br)cc1C(O)c1ccccc1 (stereo not drawn)	none
Cn1c(=N)n(CC(=O)c2ccc(Br)s2)c2ccccc21	none
Cn1c(=O)c2[nH]c(N3CCN(c4ccccc4)CC3)nc2n(C)c1=O	Mdm2-MdmX inh 67.4 | Mdm2-MdmX conf inactive | FLuc counter 67.0
Cc1nc2scc(-c3ccccc3)c2c(=O)n1N	none (no result: CSC inhib)
